This is an account of results in PubChem BioAssay.

Each structure is given as a SMILES string. A number with no mark means an inactive call. For some of these results: Results with a measured potency or affinity are listed apart. Activity calls are given as the source filed them. Unless noted, no rule for the calls is given here.

Broadly, the inhibition is the drop in the measured response relative to a control, in per cent.

Test [1] is described as follows: antimalarial activity against Dd2 strain (AID 2302;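 active = growth inhibition above 50% at the single 2 µM test dose, taken to imply half-maximal potency below 2 µM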;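 also: 0% = DMSO untreated growth and 100% = chloroquine plus artemisinin killed control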). The following applies: P. falciparum Dd2 in RBCs, LDH growth readout, 72 h; at 2 µM; active compounds read high.
Test [2] in a line: human hepatoma cell viability loss – ATP luminescence, cytotoxicity control for P. falciparum antimalarial project, primary screen (AID 2303;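 active = inhibition above 50%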;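 also: 0% = DMSO wells and 100% = digitonin-killed cells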). The following applies: HepG2 viability, 24-48 h, at 10 µM, active compounds read high.
Test [3] concerns the target L-lactate dehydrogenase (Plasmodium falciparum (isolate CDC / Honduras)) (UniProt Q27743). The test is described as follows: PfLDH activity inhibition – cell lysate, 3D7 strain, counter-screen for P. falciparum growth inhibition project (AID 2304).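 Also: 0% = vehicle and 100% = reference inhibitor.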 The note with it: P. falciparum 3D7 crude extract, LDH APAD/NBT absorbance; at 2 µM; active compounds read high. (In general: The purpose of a counterscreen is to sort out artefacts and off-target activity.)

A short description of test [4]: inhibition of 3D7 malaria parasite growth – strain 3D7 (AID 2306).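 Also: 0% = DMSO wells and 100% = chloroquine plus artemisinin control wells.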 The following applies: P. falciparum 3D7 erythrocytic growth, LDH absorbance, 72 h; at 2 µM; active compounds read high.
Test [5] concerns the target Calcium-dependent protein kinase 1 (Plasmodium falciparum (isolate 3D7)) (UniProt P62344). The test is described as follows: PfCDPK1 kinase inhibitors, biochemical, TCAMS library (AID 1159585; cut-off not given, nearly all actives have IC50 up to about 0.98 µM;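 also: inhibitors leave more ATP so luminescence rises with inhibition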). The following applies: recombinant PfCDPK1, Kinase-Glo ATP depletion luminescence. (Kinase-Glo reads ATP consumption through a luciferase reaction.)
Test [6] deals with Plasmodium falciparum protein kinase 6 (PK6, PF3D7_1337100) (UniProt Q8IDW1). The experiment in a line: PfPK6 kinase inhibitors, biochemical, TCAMS library (AID 1159586). The note with it: recombinant PfPK6, Kinase-Glo ATP depletion luminescence.
In test [7] the target is Protein kinase 7 (PK7), Plasmodium falciparum 3D7 (PF3D7_0213400) (UniProt Q7YTF7). The experiment in a line: inhibition of Plasmodium PK7 catalytic activity – biochemical, TCAMS antimalarial set, Kinase-Glo luminescence (AID 1159587). The following applies: recombinant PfPK7, Kinase-Glo ATP depletion luminescence.
Test [8] has as its target Calcium-dependent protein kinase 4 (Plasmodium falciparum (isolate 3D7)) (UniProt Q8IBS5). The experiment in a line: PfCDPK4 kinase inhibitors, biochemical, TCAMS library (AID 1159588; cut-off not given, nearly all actives have IC50 up to about 0.91 µM). The note with it: recombinant PfCDPK4, Kinase-Glo ATP depletion luminescence.

Chain of Protein kinase 7 (PK7), Plasmodium falciparum 3D7 (PF3D7_0213400) (Q7YTF7 1-343): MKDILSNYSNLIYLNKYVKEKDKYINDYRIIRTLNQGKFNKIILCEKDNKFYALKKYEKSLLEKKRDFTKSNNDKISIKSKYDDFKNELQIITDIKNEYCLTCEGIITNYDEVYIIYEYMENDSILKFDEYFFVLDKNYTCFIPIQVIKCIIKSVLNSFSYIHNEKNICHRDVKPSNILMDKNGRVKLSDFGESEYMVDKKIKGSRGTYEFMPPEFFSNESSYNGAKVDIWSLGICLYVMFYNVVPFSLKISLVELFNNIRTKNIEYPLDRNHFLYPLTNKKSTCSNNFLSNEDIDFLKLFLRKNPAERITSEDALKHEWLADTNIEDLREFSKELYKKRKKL
Chain of Calcium-dependent protein kinase 4 (Plasmodium falciparum (isolate 3D7)) (Q8IBS5 whole entry, looked up): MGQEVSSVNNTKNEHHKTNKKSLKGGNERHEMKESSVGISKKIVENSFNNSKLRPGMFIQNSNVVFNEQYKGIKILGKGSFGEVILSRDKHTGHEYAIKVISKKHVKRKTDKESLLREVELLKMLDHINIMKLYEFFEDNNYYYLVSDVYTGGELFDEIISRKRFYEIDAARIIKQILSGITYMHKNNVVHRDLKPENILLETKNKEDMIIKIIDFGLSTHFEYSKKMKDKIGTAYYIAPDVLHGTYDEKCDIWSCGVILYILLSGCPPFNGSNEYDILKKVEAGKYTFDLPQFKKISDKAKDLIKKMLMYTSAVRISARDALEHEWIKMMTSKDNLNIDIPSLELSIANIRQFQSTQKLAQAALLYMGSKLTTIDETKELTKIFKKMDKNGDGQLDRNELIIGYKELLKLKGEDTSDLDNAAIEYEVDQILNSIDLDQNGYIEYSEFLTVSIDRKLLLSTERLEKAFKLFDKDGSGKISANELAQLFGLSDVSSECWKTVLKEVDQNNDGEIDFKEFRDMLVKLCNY
Chain of Calcium-dependent protein kinase 1 (Plasmodium falciparum (isolate 3D7)) (P62344 whole entry, looked up): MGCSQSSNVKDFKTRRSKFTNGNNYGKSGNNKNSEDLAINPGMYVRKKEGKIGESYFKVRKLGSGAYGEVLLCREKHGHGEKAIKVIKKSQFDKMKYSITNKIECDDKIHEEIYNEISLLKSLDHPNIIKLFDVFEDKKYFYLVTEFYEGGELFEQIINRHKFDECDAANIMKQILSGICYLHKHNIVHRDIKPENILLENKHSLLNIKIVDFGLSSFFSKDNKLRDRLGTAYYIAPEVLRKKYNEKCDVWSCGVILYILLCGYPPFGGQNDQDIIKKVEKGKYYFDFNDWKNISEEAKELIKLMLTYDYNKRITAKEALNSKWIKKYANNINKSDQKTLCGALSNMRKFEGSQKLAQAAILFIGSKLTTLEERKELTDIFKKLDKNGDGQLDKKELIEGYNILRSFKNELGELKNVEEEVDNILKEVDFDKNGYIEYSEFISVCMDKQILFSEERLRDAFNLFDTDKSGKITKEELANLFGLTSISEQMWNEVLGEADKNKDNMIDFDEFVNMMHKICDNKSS
Chain of Plasmodium falciparum protein kinase 6 (PK6, PF3D7_1337100) (Q8IDW1 1-305): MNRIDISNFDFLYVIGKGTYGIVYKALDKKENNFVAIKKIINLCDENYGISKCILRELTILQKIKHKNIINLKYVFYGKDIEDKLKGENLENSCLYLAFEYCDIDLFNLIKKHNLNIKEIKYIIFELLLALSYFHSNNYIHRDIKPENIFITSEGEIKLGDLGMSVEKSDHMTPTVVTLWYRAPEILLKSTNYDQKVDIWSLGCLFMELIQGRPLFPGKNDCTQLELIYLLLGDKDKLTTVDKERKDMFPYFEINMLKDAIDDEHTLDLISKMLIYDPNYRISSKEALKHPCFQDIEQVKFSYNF
Chain of L-lactate dehydrogenase (Plasmodium falciparum (isolate CDC / Honduras)) (Q27743 whole entry, looked up): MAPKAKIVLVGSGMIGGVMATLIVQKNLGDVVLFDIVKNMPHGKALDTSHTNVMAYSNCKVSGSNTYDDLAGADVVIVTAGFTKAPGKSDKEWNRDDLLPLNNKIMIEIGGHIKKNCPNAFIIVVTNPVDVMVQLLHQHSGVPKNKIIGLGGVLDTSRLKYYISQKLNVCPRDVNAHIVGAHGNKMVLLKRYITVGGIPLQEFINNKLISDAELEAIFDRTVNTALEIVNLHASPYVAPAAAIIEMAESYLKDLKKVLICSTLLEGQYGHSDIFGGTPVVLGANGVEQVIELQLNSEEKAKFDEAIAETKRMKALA

On to `O=C(/C=C/c1ccc(Cl)c(Cl)c1)NC1CCN(CCNC(=O)c2cccc(Cl)c2)CC1`, for which the values for the growth inhibition in test [1] and in test [4] were 45% and 103% (active), respectively. In addition, the inhibition in test [2] is 22%; in test [3], 0%. Also, the outcome in test [5], in test [6], in test [7] and in test [8] was inactive.
For the compound `Cc1cccc2[nH]c(-c3cccc(-c4cccc(NC(=O)c5cnccc5C(F)(F)F)c4)c3)nc12`, the growth inhibition was 47% in test [1] and 98% (active) in test [4]. Also, the inhibition in test [2] is 7%; in test [3], -11%. The result in test [5], in test [6], in test [7] and in test [8] was inactive.
For `O=C1CSc2ccc(CNC3CCN(CCc4c(Cl)cnc5ccc(Cl)cc45)CC3)nc2N1`, the growth inhibition in test [1] is 92% (active); in test [4], 101% (active). For the same compound, the inhibition was 25% in test [2] and 2% in test [3]. The result in test [5], in test [6], in test [7] and in test [8] was inactive.
For the compound `C[C@H]1CN(Cc2cccc(-c3cc(CNC(=O)c4cccc(CN5CCN(C/C=C/c6ccccc6)CC5)c4)ccc3F)c2)CCN1`, the growth inhibition in test [1] was 46%; in test [4], 98% (active). In addition, the inhibition in test [2] was 98% (active); in test [3] it was -2%. For the same compound, the result in test [5], in test [6], in test [7] and in test [8] was inactive.
As for `O=C(CCCC(=O)Nc1ccc(C2=NCCN2)cc1)Nc1ccc(C2=NCCN2)cc1`, the growth inhibition is 81% (active) in test [1] and 91% (active) in test [4]. Also, the inhibition is 3% in test [2] and 2% in test [3]. The outcome in test [5], in test [6], in test [7] and in test [8] was inactive.
Take `CCOc1ccc2nc(-c3ccccc3)cc(NN=Cc3ccncc3)c2c1`: the results for the growth inhibition in test [1] and in test [4] were 101% (active) and 102% (active), respectively. The inhibition in test [2] was 19%; in test [3], 0%. Further, the outcome in test [5], in test [6], in test [7] and in test [8] was inactive.
With `COc1ccc(NC(=O)c2ccc(Br)c(C)c2)cc1N1CCN(CCCCc2ccccc2)CC1`, the growth inhibition in test [1] was 17%; in test [4] it was 88% (active). For the same compound, the inhibition is 29% in test [2] and -1% in test [3]. The result in test [5], in test [6], in test [7] and in test [8] was inactive.
As to `CC(=O)N/N=C/[C@H](CCc1ccccc1)NC(=O)[C@H](CC(C)C)NC(=O)c1cccc(OCCN2CCOCC2)c1`, the growth inhibition is 78% (active) in test [1] and 94% (active) in test [4]. For the same compound, the values for the inhibition in test [2] and in test [3] were 13% and -6%, respectively. Also, the outcome in test [5], in test [6], in test [7] and in test [8] was inactive.
As for `COc1ccccc1Nc1nc(NC2CCN(C)CC2)cc(-c2cccc(C(F)(F)F)c2)n1`, the figures for the growth inhibition in test [1] and in test [4] were 71% (active) and 95% (active), respectively. Also, the inhibition was 100% (active) in test [2] and -10% in test [3]. In addition, the result in test [5], in test [6], in test [7] and in test [8] was inactive.
For the compound `COc1cccc2c1CCN(CCN1CCC(CNC(=O)c3ccc(-c4ccc(C#N)cc4)cc3)CC1)C2`, the figures for the growth inhibition in test [1] and in test [4] were 98% (active) and 99% (active), respectively. Also, the inhibition in test [2] was 57% (active); in test [3], 6%. Further, the outcome in test [5], in test [6], in test [7] and in test [8] was inactive.
In the case of `N#Cc1ccc(N(CCOC(=O)c2ccc(Br)s2)Cc2ccccc2C(F)(F)F)cc1C(F)(F)F`, the growth inhibition in test [1] is 48%; in test [4], 82% (active). For the same compound, the inhibition was 8% in test [2] and 3% in test [3]. In addition, the outcome in test [5], in test [6], in test [7] and in test [8] was inactive.
Regarding `Cc1cccn2c(=O)c3cc(C(=O)NC(C)c4ccccc4)c(=N)n(CCc4ccccc4)c3nc12` (stereo not given), the figures for the growth inhibition in test [1] and in test [4] were 82% (active) and 101% (active), respectively. The inhibition in test [2] was 5%; in test [3], -3%. Besides, the outcome in test [5], in test [6], in test [7] and in test [8] was inactive.
Take `CCCCCCCN1CCC(CCNc2ccnc3ccc(OC)cc23)CC1`: the values for the growth inhibition in test [1] and in test [4] were 86% (active) and 84% (active), respectively. Besides, the inhibition in test [2] was 5%; in test [3] it was -2%. Besides, the result in test [5], in test [6], in test [7] and in test [8] was inactive.
As to `CCOc1cc(Cc2cnc(N)nc2N)cc(OC)c1OC`, the growth inhibition was 0% in test [1] and 90% (active) in test [4]. The inhibition in test [2] is -3%; in test [3], -1%. Also, the outcome in test [5], in test [6], in test [7] and in test [8] was inactive.
Consider `C[C@@H](N=C(Nc1ccc(C#N)cc1O)Nc1ccccc1Cl)c1ccc(Br)cc1`, for which the growth inhibition in test [1] was 70% (active); in test [4], 98% (active). Further, the inhibition in test [2] is 33%; in test [3] it was 0%. Also, the result in test [5], in test [6], in test [7] and in test [8] was inactive.
For `N#Cc1ccc2c(c1)CCN(CCC1CCC(NC(=O)/C=C/c3c[nH]c4c(Br)cccc34)CC1)CC2` (stereo not given), the growth inhibition in test [1] was 65% (active); in test [4], 101% (active). For the same compound, the inhibition in test [2] was 32%; in test [3], 0%. Moreover, the outcome in test [5], in test [6], in test [7] and in test [8] was inactive.
For `O=C(Nc1ccc(C(F)(F)F)cc1)c1cccc(S(=O)(=O)NCC2CCCN(CC3CCCCC3)C2)c1` (stereo not given), the results for the growth inhibition in test [1] and in test [4] were 4% and 97% (active), respectively. Besides, the inhibition in test [2] was 27%; in test [3], 0%. The outcome in test [5], in test [6], in test [7] and in test [8] was inactive.
Turning to `CN1CCC(Oc2cc(NC(=O)Nc3ccc(-c4ccncc4)c(Cl)c3)ccc2Cl)CC1`, the growth inhibition is 100% (active) in test [1] and 99% (active) in test [4]. In addition, the figures for the inhibition in test [2] and in test [3] were 23% and -5%, respectively. The result in test [5], in test [6], in test [7] and in test [8] was inactive.
On to `CCN1CCc2nc3ccccc3c(C(=O)Nc3ccc(C#N)cc3)c2C1`, for which the values for the growth inhibition in test [1] and in test [4] were 72% (active) and 99% (active), respectively. The inhibition in test [2] was 24%; in test [3], -1%. Moreover, the result in test [5], in test [6], in test [7] and in test [8] was inactive.
Turning to `CC(C)Oc1ccc(N2CCN(CCCCNC(=O)c3ccc(NC(=O)c4ccc(Cl)cc4)cc3)CC2)c(OC(C)C)c1`, the results for the growth inhibition in test [1] and in test [4] were 85% (active) and 102% (active), respectively. The inhibition in test [2] is 31%; in test [3], 1%. The result in test [5], in test [6], in test [7] and in test [8] was inactive.
